Sampled rows, rich in hits. Any-hit rate of the full collection: about 8%.
KB-3-1 tox – kills parental KB-3-1 adenocarcinoma cells. KB-3-1 viability, CellTiter-Glo ATP luminescence, 72 h. 1.4% of 400,000 active. AID 1347075. Potency, µM (titrated, usually from 46.1 µM), actives largely listed as cytotoxic; also: % is scaled to controls: 0 for no effect and ±100 for the full control effect; nearly all actives have a fitted effect of over 60% in size
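Cells are dispensed, compounds pinned in, plates held at 37 °C for 72 h, then CellTiter-Glo is added and luminescence read after 10 minutes. Cell line: parental KB-3-1 in phenol-red-free DMEM, 10% FBS.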
HT1080 IDH1KD tx – HT-1080 IDH1 knockdown cell toxicity (counter line). HT-1080 IDH1 knockdown viability, ATP luminescence, 48 h. Potency, µM (highest dose often 46.1 µM), for the others: at the top dose activity, negative = toxicity, most hits filed as cytotoxic. 2% of 360,000 active;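 also: 0% = DMSO wells and -100% = cell-free medium wells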
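Viability of IDH1-knockdown HT-1080 fibrosarcoma cells was assessed by CellTiter-Glo after 48 h at 37 °C with titrated compound; concentration-effect curves were classified by fit quality and response size.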
KB-V1 MDR tox – kills drug-selected multidrug resistant KB-V1 cells | KB-V1 MDR cells viability, CellTiter-Glo, 72 h | AID 1347076 | 3.4% of 400,000 active | Potency, µM (doses to about 46.1 µM), hits mostly cytotoxic; also: % is scaled to controls: 0 for no effect and ±100 for the full control effect; nearly all actives have a fitted effect of over 60% in size
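qHTS viability screen in drug-selected KB-V1 MDR cells: 72 h compound treatment at 37 degrees C, ATP luminescence end point.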
HT1080-NT tox – kills 2HG-producing HT-1080-NT fibrosarcoma cells; HT-1080-NT fibrosarcoma viability, CellTiter-Glo ATP luminescence, 48 h; Potency, µM (top dose mostly 46.1 µM), for inactives: top-dose activity, negative = less viability, usual class: cytotoxic; 1.6% of 360,000 active; AID 686970;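 also: NT is the 2HG producing partner of a matched IDH1 knockdown line; 0% = DMSO-treated cells and -100% = media-only wells without cells; nearly all actives have a fitted effect of over 55% in size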
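750 cells/well, RPMI + 5% FBS; 2 h settle, compound pin-transfer, 48 h at 37 degrees C. CellTiter-Glo 10 min RT, luminescence. Normalized to DMSO and media-only wells.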
MCF10A rereplic – inducers of DNA re-replication in MCF 10A breast cells | MCF 10A DNA re-replication, Hoechst nuclear intensity, 48 h | Potency, µM (doses to about 46.1 µM), inactives show top-dose activity, positive = re-replication, hits mostly activators | 2.9% of 350,000 active; also: % of control where 0% means no effect; nearly all actives have a fitted effect of over 50% in size
SW480 rerep – inducers of DNA re-replication in SW480 colon cancer cells | SW480 DNA re-replication, Hoechst DNA content imaging, 48 h | Potency, µM (doses to about 46.1 µM), inactives show at the highest dose re-replication activation, usual class: activators | 1.8% of 340,000 active; also: % of control where 0% means no effect; nearly all actives have a fitted effect of over 55% in size
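Hoechst fluorescence of nuclei (405 nm excitation, 500-530 nm emission) measured by plate-scanning imager after 48 hr compound exposure at 37 C; re-replication scored as increased number of nuclei with elevated intensity.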
The depositor's hits bear a star; i = inactive; ? = inconclusive; · = not tested or not shown; ! = a repeat was not active; [ ] = another dose, or the depositor's remark. Calls follow the shape of the dose curve; as a rule, active = well fitted curve in the direction sought with a large enough effect; inconclusive = small, poorly fitted or top-dose-only effect, or another doubt; inactive = no such curve, though single readings can be large; an effect the other way counts as inactive or inconclusive. Potency is read from the fitted curve at half-maximal effect.

SMILES	KB-3-1 tox	HT1080 IDH1KD tx	KB-V1 MDR tox	HT1080-NT tox	MCF10A rereplic	SW480 rerep
O=C(O)/C=C/c1cccc(NC(=O)c2ccccc2)c1	i	2%	i	-2%	-3%	-2%
Cc1cc(N2CCN(c3nc4ccccc4s3)CC2)n2ncnc2n1	2.6µM*	?	1µM*	?	17%	-13%
CC(C)COc1ccc(-c2nnc(-c3ccco3)o2)cc1	i	-3%	i	0%	-178%[0.0737 µM]	?
CN(C)c1cccc(C(=O)Nc2cccc(F)c2)c1	i	3%	i	8%	-4%	-2%
CC1CC(C)(C)NC(=S)N1CCC(=O)N1CCN(c2ccccc2)CC1 (configuration not stated)	i	6%	?	-11%	2%	0%
COc1ccc(-c2nc3ccc(C)cn3c2Cc2ccccc2)cc1OC	i	?	i	?	·	·
CC1CCC(C(=O)NC(C(=O)NCc2cccnc2)C(C)C)CC1 (configuration not stated)	i	2%	21µM*	1%	1%	-3%
CC1(C)CC(=O)C(N=Nc2cc3c(cc2[N+](=O)[O-])OCCO3)=C(O)C1	i	6%	i	3%	0%	-5%
CCC(NC(=O)c1cc(COc2cncc(Cl)c2)on1)c1ccncc1 (configuration not stated)	i	-1%	i	-3%	-4%	-5%
Cc1ccc(CNc2ncnc3cc(Cl)ccc23)o1	?	-3%	21µM*	-5%	-15%	3%
Cc1ccc(NNC(=O)c2cc(C(C)(C)C)nn2Cc2ccccc2)cc1	12µM*	-10%	i	-8%	?	-10%
O=C(COC(=O)CNC(=O)C1CCCCC1)Nc1ccccc1	i	23%	i	?	4%	-1%
O=C(O)C(=O)Nc1ncn[nH]1	i	7%	i	7%	·	·
CCCCn1c(N)c(N(CC(C)C)C(=O)c2ccc(C)o2)c(=O)[nH]c1=O	i	0%	i	11%	2%	-28%
C[n+]1ccccc1N1CCN(c2ccccc2Cl)CC1	21µM*	-1%	i	-3%	4%	1%
Cc1cccc(/C=C/c2nc3ccccc3c(=O)[nH]2)c1	?	?	?	?	8.2µM*	5.2µM*
COc1ccc(-c2[nH]ncc2N=Nc2cc(C)cc(C)c2)cc1	?	21µM*	?	18µM*	?	?
CC(/C=C/c1ccccc1F)=N\NC(=O)c1ccccc1	?	?	?	-23%	12%	0%
COc1ccc(NCc2ccccc2[N+](=O)[O-])cc1OC	i	1%	21µM*	-5%	?	19%
Cc1cc(C)c(NS(=O)(=O)c2ccc(-c3cnc(C4CC4)o3)cc2)c(C)c1	0.46µM*	·	2.1µM*	·	·	·
CC(NCc1ccc(S(N)(=O)=O)cc1)C(=O)Nc1cc([N+](=O)[O-])ccc1Cl (configuration not stated)	i	-2%	i	0%	10%	-2%
Cc1cc(NC(=O)Cc2c(F)cccc2Cl)no1	i	-10%	i	5%	7.3µM*	?
CCC(c1nnnn1-c1ccc2c(c1)OCCO2)N1CCN(c2ccc(OC)cc2)CC1 (configuration not stated)	?	-29%	16µM*	-2%	·	·
CCOC(=O)C1(Cc2cccc(OC)c2)CCN(Cc2ccccc2OC)CC1	i	?	?	?	6%	-1%
CCN(CC)CCCNc1ccc(-c2nnc(-c3ccc(OCC(C)C)cc3)o2)cn1	21µM*	?	?	-8%	?	21µM*
SMILES	KB-3-1 tox	HT1080 IDH1KD tx	KB-V1 MDR tox	HT1080-NT tox	MCF10A rereplic	SW480 rerep
Cc1cc(=O)[nH]c2ccc(Cc3ccccc3)cc12	?	-17%	9.2µM*	-25%	?	-4%
COc1ccc(NC(C)C(=O)Nc2ccc(C(C)(C)C)cc2)cc1Cl (configuration not stated)	i	?	i	?	16µM*	12%
FC(F)(F)c1cc(-c2ccco2)nc(NCCc2ccccc2)n1	i	17%	i	3%	18µM*	?
CS(=O)(=O)c1ccc(S(=O)CC(=O)OCc2ccccc2)c([N+](=O)[O-])c1 (configuration not stated)	i	4.1µM*	i	5.8µM*	4.1µM*	-40%
CCn1cc(/C=N/NC(=O)c2cc3c(ccc4ccccc43)o2)c2ccccc21	?	-26%	18µM*	-24%	?	?
Cc1ccc(-c2nn3c(C)nnc3c3ccccc23)cc1S(=O)(=O)NCc1ccco1	i	-5%	15µM*	-1%	-9%	-4%
CCCOc1ccc(C(=O)Nc2ccc(S(=O)(=O)N3CCN(C)CC3)cc2)cc1	i	-21%	?	-11%	?	17%
CSc1nc2ccc(Nc3nc(N4CCOCC4)nc(N4CCOCC4)n3)cc2s1	?	?	18µM*	?	?	16µM*
Cc1ccc(SC(=O)COc2ccccc2C)cc1	i	10%	i	6%	?	-18%
Cc1ccc(NC(=O)CN(C)C(=O)Cc2ccc(Cl)c(Cl)c2)cc1	i	?	i	-15%	6%	27%
CN1OC[C@@H]2CN(Cc3ccccc3)[C@H](c3cccc(-c4ccccc4)c3)C[C@@H]21	i	-13%	i	-17%	·	·
O=C1c2cnc3nc(SCc4ccc(Cl)cc4)nn3c2CC2c3ccccc3CCN12 (configuration not stated)	i	4%	i	13%	3.3µM*	?
CC(=O)c1c(C)nc2sc3c(=N)n(N)cnc3c2c1-c1ccc(Cl)cc1	?	2%	18µM*	4%	10%	-71%
CCn1nnc2cc(C(=O)Nc3cccc(C(F)(F)F)c3)ccc21	i	·	i	·	·	·
O=C(CCc1ccccc1)NNC(=O)Nc1ccc(Br)cc1	i	1%	i	4%	0%	3%
N#CC1=C(S)N(c2ccccc2)C(c2ccc(-c3cccc(Cl)c3)o2)NC1=O (configuration not stated)	i	5%	i	1%	?	23µM*
CCn1c(SCC(=O)c2cccs2)nnc1-c1cccs1	i	-5%	i	2%	-20%	?

From PubChem
